Assay outcomes (PubChem)
Hits are enriched below; roughly 1.1% of the tested compounds scored in any of these assays.
CCHF vOTU inh-1 – CCHFV vOTU protease inhibition | Pep-AMC fluorescence | inhibition, % at 11.5 µM | 370,000 tested, 0.55% active | AID 651958; in the data active = inhibition above about 30%
Mtb BioA inh – BioA (M. tuberculosis) enzyme inhibition. purified M. tuberculosis BioA enzyme, plate reader. inhibition, % at 9.99 µM. 360,000 tested, 0.096% active; in the data active = inhibition above about 40%
Mtb bLac sens – beta-lactam sensitization of Mtb H37Rv. M. tuberculosis H37Rv growth with meropenem, percent inhibition. inhibition, % at 25 µM. 330,000 tested, 0.27% active. AID 434955;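 note: growth measured after seven days incubation then overnight dye step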
BJeLR viability – kills HRASV12-expressing BJeLR cells. BJeLR (HRASV12) viability, CellTiter-Glo ATP luminescence, 48 h. 300,000 tested, 0.17% active. inhibition, % (no concentration beside the values); in the data active = inhibition above about 50%
RecA splice inh – Mtb RecA intein splicing inhibition; P9WHJ3; cell-free RecA intein splicing, fluorescence; inhibition, % (concentration not given with the values); 290,000 tested, 0.75% active; AID 2221; in the data active = inhibition above about 30%
Yp Topo-I inh – inhibitors of Yersinia pestis topoisomerase I | activity, % at 10 µM | Y. pestis Topo-I cleavage product accumulation, plate reader | AID 504884 | 360,000 tested, 0.064% active; in the data active = activity above about 50%, passing the limit was not always enough
GFP chromophore – counter-screen GFP chromophore formation inhibition. shares compounds with RecA splice inh. cell-free GFP chromophore formation, fluorescence. 2,100 tested, 83% active. EC50, µM
CCHF vOTU inh-2 – confirmation of CCHF virus vOTU protease inhibitors. shares compounds with CCHF vOTU inh-1. inhibition, % at 11.5 µM. Recombinant CCHFV vOTU, Pep-AMC fluorescence. 1,900 tested, 17% active. AID 686976; in the data active = inhibition above about 30%
Numbers stand for hits; . = inactive; / = no result given. Unless noted, the rule behind the calls is not given here.

SMILES	CCHF vOTU inh-1	Mtb BioA inh	Mtb bLac sens	BJeLR viability	RecA splice inh	Yp Topo-I inh	GFP chromophore	CCHF vOTU inh-2
O=C(O)c1nn(CCOc2cccc(Cl)c2)c(=O)c2ccccc12	.	/	.	.	.	.	/	/
Cc1noc(C)c1S(=O)(=O)Nc1ccc2c(c1)C(=O)N([C@@H](C)CO)C[C@@H](C)[C@H](CN(C)Cc1ccc(Cl)c(Cl)c1)OCCCC[C@@H](C)O2	/	.	/	/	/	/	/	/
O=c1cccc2n1Cc1cc3ccccc3nc1-2	.	.	.	.	.	.	/	/
CCOC(=O)c1c(CSC(=N)N)n(-c2ccc(C)cc2)c2cc(Br)c(OC(C)=O)cc12	46	.	.	84	70	.	7.9	.
C[C@@H]1CN([C@@H](C)CO)C(=O)c2cc(NC(=O)Nc3ccccc3)ccc2O[C@@H](C)CCCCO[C@H]1CN(C)Cc1ccc2c(c1)OCO2	/	.	/	/	/	/	/	/
CO[C@H]1CN(C)C(=O)c2cc(NC(=O)Nc3cccc(Cl)c3)ccc2OC[C@H](C)NC[C@H]1C	/	.	/	/	/	/	/	/
CC(=O)Nc1ccc(NC(=O)C(C)OC(=O)c2ccccc2NS(=O)(=O)c2cccs2)cc1 (stereo unspecified)	.	.	.	.	.	.	/	/
Cc1noc(C)c1S(=O)(=O)N(C)C[C@H]1Oc2ccc(NC(=O)Nc3ccc4c(c3)OCO4)cc2CC(=O)N([C@H](C)CO)C[C@H]1C	/	.	/	/	/	/	/	/
O=C1C(Nc2cccc(O)c2)=C(N2CCCCC2)C(=O)c2ccccc21	89	.	.	.	79	.	3	92
CCNC(=S)NNC(=O)c1cc(-c2cccc(OC)c2)nc2ccccc12	.	/	.	.	.	.	/	/
CNC[C@@H]1Oc2ccc(NS(=O)(=O)c3ccc(Cl)cc3)cc2CC(=O)N([C@@H](C)CO)C[C@@H]1C	/	.	/	/	/	/	/	/
COc1ccc(-c2cc(=O)[nH][nH]2)cc1OC	60	.	.	.	99	.	0.97	.
CN1CCN(c2ccc([N+](=O)[O-])c3no[n+]([O-])c23)CC1	35	.	.	71	86	.	.	.
Cc1cccc(-c2cc3c(N=O)c4ccccc4c-3n[nH]2)c1	.	/	.	.	.	.	/	/
CC1=NN(c2ccccc2)C(=O)/C1=C/c1ccc(Cl)cc1	89	.	.	.	85	.	3.2	.
COc1ccc(S(=O)(=O)/N=C2\C=C(Nc3ccc(O)cc3)C(=O)c3ccccc32)cc1	110	.	.	51	93	.	0.34	105
CC(=O)c1cc(O)c2ccccc2c1O	37	.	.	.	70	.	6.9	.
CC(C)=CC(=O)Nc1ccc(Cl)cc1	.	/	.	.	.	.	/	/
O=C(C[C@@H]1C[C@H]2c3cc(NC(=O)Nc4ccccc4)ccc3O[C@H]2[C@H](CO)O1)NCc1cccc(F)c1	/	.	/	/	/	/	/	/
Cc1ccc(C[n+]2ccccc2)cc1	.	.	.	.	.	.	/	/
CO[C@@H]1CN(C)C(=O)c2cc(NC(C)=O)ccc2OC[C@H](C)N(C(=O)C2CCCCC2)C[C@@H]1C	/	.	/	/	/	/	/	/
CN1CCN(C(=O)C[C@H]2CC[C@@H](NC(=O)Nc3ccccc3F)[C@@H](CO)O2)CC1	/	.	/	/	/	/	/	/
C[n+]1c2ccccc2nc2ccc(NCCO)cc21	91	.	.	.	64	.	12	81
Cc1nc2c(=O)n(C)c(=O)nc-2n(C)n1	102	/	.	.	98	.	0.12	99
C[C@@H]1CCCCO[C@H](CN(C)S(=O)(=O)c2cccs2)[C@@H](C)CN([C@H](C)CO)C(=O)c2cc(NS(=O)(=O)c3cn(C)cn3)ccc2O1	/	.	/	/	/	/	/	/
SMILES	CCHF vOTU inh-1	Mtb BioA inh	Mtb bLac sens	BJeLR viability	RecA splice inh	Yp Topo-I inh	GFP chromophore	CCHF vOTU inh-2
O=C1C=C(Nc2ccccc2O)c2ccccc2C1=O	97	.	.	.	95	.	.	74
CCc1[nH]nc2c1C1(CCN(C(=O)OCc3ccccc3)CC1)C(C#N)=C(N)O2	.	.	.	.	.	.	/	/
O=S(=O)(Nc1cc2nc3ccccc3nc2n1Cc1ccccc1)c1ccc(Cl)cc1	111	/	.	.	60	.	6.3	67
CC1=CC(C)(C)N2C(=O)C(=Nc3ccc(O)cc3)c3cccc1c32	82	/	.	.	39	.	.	.
COC(=O)c1cccc(-c2ccc(C(c3c(C)[nH][nH]c3=O)c3c(C)[nH][nH]c3=O)o2)c1	57	.	.	.	100	.	0.54	.
C[C@@H]1CN([C@H](C)CO)C(=O)c2cc(NC(=O)Nc3ccccc3)ccc2O[C@@H](C)CCCCO[C@@H]1CN(C)Cc1ccc(C(F)(F)F)cc1	/	.	/	/	/	/	/	/
O=C(C[C@@H]1CC[C@@H](NC(=O)C2CC2)[C@@H](CO)O1)NCc1ccncc1	/	.	/	/	/	/	/	/
Oc1ccc(N=Cc2ccc(OCc3ccccc3)cc2)cc1	94	.	.	.	46	.	.	67
Cc1ccccc1NC1=C/C(=N\S(=O)(=O)c2ccc(C(=O)O)cc2)c2ccccc2C1=O	107	.	.	.	96	.	11	101
CCC(=O)N(C1=C(NC)C(=O)c2ccccc2C1=O)C(C)C	47	/	.	.	45	.	39	.
Cc1noc(C)c1NC(=O)Nc1ccc2c(c1)C(=O)N([C@H](C)CO)C[C@H](C)[C@H](CN(C)S(=O)(=O)c1ccc(Cl)cc1)O2	/	.	/	/	/	/	/	/
COc1ccc(C(=O)Nc2cccc(OC(=O)c3ccco3)c2)cc1	.	.	.	.	.	.	/	/
C[C@@H]1CN([C@H](C)CO)C(=O)c2cc(C#Cc3cccnc3)cnc2O[C@@H]1CN(C)C(=O)CC1CC1	/	.	/	/	/	/	/	/
COC(=O)[C@@]12C[C@@H](CC(=O)NCc3ccccc3)C(=O)N(Cc3cccc4ccccc34)C1=CCC(C)(C)C2	.	/	/	/	/	/	/	/
COc1ccc(/C=C2/C(=O)N(c3ccccc3)N=C2C)cc1Br	74	.	.	.	45	.	8	.
Cc1ccc(NC2=C(NC(=O)c3ccccc3)C(=O)c3ccccc3C2=O)cc1Cl	51	.	.	.	70	.	6.4	42
C[C@@H]1CN([C@@H](C)CO)C(=O)Cc2cc(NS(=O)(=O)c3ccc(Cl)cc3)ccc2O[C@@H]1CN(C)S(=O)(=O)c1cn(C)cn1	/	.	/	/	/	/	/	/
O=C1C=C(NCc2ccccc2)c2ccccc2C1=O	64	/	/	.	92	.	0.86	89
O=C(/C=C/c1ccc(O)cc1)c1ccc(NC2=C(N3CCCCC3)C(=O)c3ccccc3C2=O)cc1	84	.	.	.	57	.	6.1	60
COc1ccc(OCc2cc(C(=O)NC3CCOC(C)(C)C3)no2)c2ccccc12 (stereo unspecified)	43	.	.	.	54	.	12	.
COc1ccc(NC(=O)N(C)C[C@H]2Oc3ccc(NS(=O)(=O)c4cccs4)cc3CC(=O)N([C@@H](C)CO)C[C@@H]2C)cc1	/	.	/	/	/	/	/	/
O=C(CCN1C(=O)/C(=C/c2cccs2)SC1=S)Nc1ccc(C(=O)O)c(O)c1	32	.	.	.	44	.	31	.
COc1ccc(Cc2nccc3cc(OC)c(OC)cc23)cc1OC	92	.	.	.	93	.	7.3	40
c1ccc2nc3ccccc3nc2c1	.	.	.	.	.	.	/	/
CCC(=O)Nc1ccc2c(c1)OC[C@@H](C)N(C(=O)c1ccc(F)cc1)C[C@H](C)[C@H](OC)CN(C)C2=O	/	.	/	/	/	/	/	/
CCN1[C@@H]2c3ccc(-c4ccc(F)cc4)c(=O)n3C[C@H]1[C@H](CO)[C@H]2C(=O)Nc1nccs1	/	.	/	/	/	/	/	/
